# Measured values reported in ChEMBL document CHEMBL4513216, “Probing the Open Global Health Chemical Diversity Library for Multistage-Active Starting Points for Next-Generation Antimalarials” (ACS Infect Dis, 2020).
# The whole screen tested about 69,000 compounds, of which about 8,600 (12%) showed an effect of 50% or more. What follows is part of a selection rich in strong results, with near analogues and random picks from the rest.
# System: Plasmodium berghei
# Experiment: Screen against P. berghei liver stage (PbLuc), transformed with Luciferase, at 10uM
# Format: functional, HepG2
# Settings: tested at 10 uM
row,SMILES,INHIBITION [%]
1,COCCN(C)C(C(=O)O)c1ccc(F)c(C)c1 (centres undefined),14
2,CCCN1CCC2(C1)c1ccccc1S(=O)(=O)N2C (centres undefined),13.7
3,CNC(=O)NCC(=O)N(C)C(c1ccc(Cl)cc1)c1cccnc1 (centres undefined),35.1
4,Cc1nc(C)c(CNCC2(COc3cccnc3)C[C@@H](O)[C@@H](O)C2)s1 (some centres undefined),33.6
5,O=C(Nc1cnccn1)[C@@H]1CC[C@@H]2[C@@H](CCN2Cc2nccs2)O1,43.4
6,CNC(=O)c1cc2c(nc1N(C)C)CCN(S(=O)(=O)CC(C)C)CC2,-22.8
7,O=C1CC[C@H](C(=O)Nc2cnn(-c3ccccc3Br)c2)N1,30
8,CCN(CC)C(=O)c1cc(C2CCCN2C)ccn1 (centres undefined),47.2
9,O=C(NCC1CCC2(CC1)OCCO2)c1ccncc1F,57.7
10,Cc1ccnc(N2CCC(OCCN3CCCCC3)C2)n1 (centres undefined),48.9
11,CS(=O)(=O)N1C[C@H](C(=O)Nc2cccnc2)[C@@H]2CCO[C@@H]2C1,-7.7
12,CCc1nnc(Nc2cccc(C3CCN(C(=O)CN(C)C)CC3)n2)s1,22
13,Cc1ncsc1CN1CC[C@H]2C(=O)N(c3ccccc3)CCO[C@H]2C1,23.3
14,CC(OCC1CC1)C(=O)NCc1ccc(Cn2ccnc2)cc1 (centres undefined),30.1
15,CC(=O)c1cc(CN2C[C@@H]3CC[C@H]2CN(S(=O)(=O)N(C)C)C3)cs1,80.1
16,CC(C)(C)CCCC(=O)Nc1ccnn1C1CCS(=O)(=O)C1 (centres undefined),46.6
17,CC(=O)NC1CCN(c2nc(N)nc3c2CCCC3)C1 (centres undefined),46.6
18,COc1c(CNCCNC(=O)c2cccc(C)c2)c(C)nn1C,33.8
19,COc1c(CNCc2ccccc2Cn2ccnc2)c(C)nn1C,24
20,Cc1cc(C)cc(N2CCN(C(=O)CCN3C[C@H]4CC[C@@H]3C4)CC2=O)c1,22.1
21,COc1ccc(CCC2CCCN(C(=O)c3cnc(N)nc3C)C2)cc1 (centres undefined),34.9
22,CCCn1cc(CN2CCOCC2c2[nH]ncc2C)cn1 (centres undefined),6.2
23,COc1cccc(CN2CCN(Cc3ccc4nonc4c3)CC2=O)c1,24.9
24,CC(=O)N1CCC1c1cc(N2CC(O)C2)nc(C)n1 (centres undefined),3.8
25,Nc1cc(CCC2CN(Cc3ccc4c(c3)OCCO4)CCO2)ccn1 (centres undefined),69.3
26,CN(CC(=O)N1CCc2[nH]c3ccccc3c2C1)CC1OCCO1,22.9

row,SMILES,INHIBITION [%]
1,CN(Cc1cc[nH]n1)C(=O)c1ccc2c(c1)nc(N1CC[C@H](O)C1)n2C,22.6
2,CC(C)(C)NC(=O)c1nn(C2CCS(=O)(=O)C2)c2c1CCCC2 (centres undefined),28.4
3,CC(C)C[C@H]1CN(c2nc3c(cc2C(N)=O)CCC3)CC[C@@]1(C)O,-22.5
4,Cn1ncc2c(NCC3CCS(=O)(=O)C3)nc(-c3ccncc3)nc21 (centres undefined),15.1
5,O=S(=O)(c1cc2ccccc2o1)N1CCCC1,59.4
6,Nc1nccnc1CC1CCCN(Cc2cccc3[nH]ccc23)C1 (centres undefined),-1.16
7,CN(C)S(=O)(=O)c1ccc(CNc2ccc(Cl)cn2)cc1,79.8
8,Cc1cc(C)c(CNC(=O)N2CCCC2c2cccc(F)c2)c(=O)[nH]1 (centres undefined),27.8
9,O=C(C1CC(F)(F)C1)N1C[C@@H]2CN(Cc3ccsc3)CCO[C@@H]2C1,41.6
10,CCCc1nnc(NCCc2noc(C3CCCC3)n2)o1,22.5
11,COc1cccc(OCC2CCCN(C3CCN(C(C)=O)CC3)C2)c1 (centres undefined),15.1
12,c1cncc(N2CCCn3nnc(CN4CCOCC4)c3C2)c1,7.67
13,CN1CC(C(=O)Nc2ccc(OCC(F)(F)C(F)F)nc2)CC1=O (centres undefined),-14.6
14,CN1CCC(NC(=O)NCCNc2ccccn2)CC1,16.1
15,Cc1nc(CN2CCC(N3CCN(C)C3=O)CC2)no1,11.2
16,Cc1noc(C)c1CN1CCc2ncnc(-c3ccc(F)cc3)c2CC1,67.5
17,CCS(=O)(=O)N1CCC(C(=O)NC(Cc2ccsc2)c2nccs2)CC1 (centres undefined),59
18,CCCc1noc(CS(=O)(=O)CC(=O)NC(C)CCC)n1 (centres undefined),58.3
19,O=C(c1ccco1)N1C[C@H]2CCCN(CC3CCOCC3)[C@H]2C1,49.5
20,O=C(C1CCOCC1)N1CCc2ncc(CN3CCOCC3)n2CC1,-3.88
21,Cc1nn(C)c(Cl)c1C1CCCN1Cc1nc(C2CC2)no1 (centres undefined),37.4
22,Cn1cc(CN2CCCC(CCc3ccccc3C(F)(F)F)C2)cn1 (centres undefined),43
23,Cc1ccc(N2C[C@@H]3CN(Cc4csc(C)n4)CCO[C@@H]3C2)nn1,42.6
24,CC1CN(c2ncccc2C(=O)Nc2cccc3c2CCCC3)CCN1 (centres undefined),-63.6
25,O=C(c1cc(C2CC2)on1)N1C[C@H]2CC[C@](O)(c3ccccc3F)[C@H]2C1,53.45
26,O=C(c1cnc(O)cn1)N1CCC(CN2CCOCC2)CC1,-30.3

row,SMILES,INHIBITION [%]
1,CC(C)c1nn(C)c(N(C)C)c1CNC1CCN(C2CC2)CC1,12.8
2,Cc1nc(CN2CCC3(CCCN(C(=O)c4cnccn4)C3)C2)cs1 (centres undefined),-2.46
3,O=C(Cc1cccc(O)c1)N1CCCC(OCc2cccnc2)C1 (centres undefined),36.2
4,O=C(c1ccc[nH]1)N1CCOCC12CCCC2,40.9
5,Cc1ccc(CN2Cc3cnn(C)c3C(COCC3CC3)C2)o1 (centres undefined),54.4
6,CC(C)c1cnc(CN(C)C2CCN(CCCc3cnn(C)c3)C2)o1 (centres undefined),-7.31
7,CCc1nc(C2CCCN2C(=O)CCn2cncn2)no1 (centres undefined),30.8
8,OC1CCN(Cc2ccc(CNc3ccc(Cl)cn3)cc2)CC1,54.3
9,Cc1ccsc1CN(C)c1cc(N2CCCC2CO)ncn1 (centres undefined),18.6
10,CCOCC(O)CN1CCN(C(=O)Cc2ccc3c(c2)CCC3)CC1 (centres undefined),51.5
11,Cc1noc(C)c1CN1CC[C@H]2OCC[C@@H](C(=O)N3CCCO3)[C@@H]2C1,34.1
12,c1c[nH]c(-c2cn(CCSc3cnn[nH]3)nn2)n1,33.2
13,O=S(=O)(NCc1ccc(S(=O)(=O)N2CCCC2)s1)c1ccc(Cl)c(Cl)c1,40.6
14,CCCc1cc(C(=O)N2CCCC(n3ccnc3C)C2)[nH]n1 (centres undefined),10.8
15,Cc1ccc(NC2CCN(C(=O)COc3cccc(F)c3)CC2)nn1,4.52
16,Cc1nc(CN2C[C@@H](CN3CCOCC3)[C@@H](CO)C2)c2ccccn12,63.7
17,COCc1ncc(CN(Cc2ccco2)C(C)C(C)C)cn1 (centres undefined),20.9
18,c1cncc(-c2nc3c(c(NCC4(c5ccncc5)CC4)n2)CCC3)c1,-5.38
19,COc1ccc(Oc2ncccc2F)cc1CN1CCCC1,74.8
20,COc1ccccc1CN1CCCC(Cc2nccnc2N)C1 (centres undefined),21.1
21,Cn1cc(C(=O)N2CCSc3ccccc32)ccc1=O,33.8
22,COCC1c2c(cnn2CC2CC2)CCN1Cc1cccs1 (centres undefined),-0.912
23,CCn1ncc(C(=O)NCc2ccc(C)c(OC)c2)c1C(F)(F)F,46.7
24,COc1c(C)cnc(CN(C)C2CCCCC2)c1C,72
25,c1cnc(-c2nc(CNC3CCc4ncnn4C3)cs2)nc1 (centres undefined),-25.75
26,CCOC(=O)CC1CCCCN1C(=O)c1cc(C)on1 (centres undefined),17.5

row,SMILES,INHIBITION [%]
1,Cc1nc(CN2CCN(c3cc(CCN)ncn3)CC2)cs1,17.2
2,COc1ccc(C2CCCN2C(=O)NCCn2ccnc2)cc1OC (centres undefined),-20.965
3,CSc1cc2c(cc1NC(=O)NCCn1ccnc1)OCCO2,64.6
4,O=C(NCC(F)F)c1ccc(S(=O)(=O)N2CCCC(O)C2)cc1 (centres undefined),37.3
5,Cn1cc(C2CC(=O)NC23CCN(C(=O)NC2CC2)CC3)cn1 (centres undefined),62.9
6,Cc1ncsc1C(=O)N(C)Cc1cccnc1,-4.865
7,CNC(=O)C(C)(C)NC(=O)c1cc(COc2ccccc2OC)[nH]n1,63.7
8,O=C(c1cccnc1)N1CCOCC2(CCN(c3ncccn3)C2)C1 (centres undefined),-62.6
9,Cc1ccc(NC2CCN(C(=O)c3ccsc3)CC2)nn1,31.8
10,COc1ccc(CCC(=O)N2CCNCC2C(=O)N2CCOCC2)cc1 (centres undefined),30.3
11,CN1C[C@@H]2C[C@H](C(=O)Nc3cccnc3)[C@H](C1)O2,41.6
12,Cc1cccc(CN2CCS(=O)(=O)[C@@H]3CCN(S(C)(=O)=O)CC[C@@H]32)n1,39.3
13,CCS(=O)(=O)c1ccc(CNc2c(Cl)cccc2C#N)cc1,74.9
14,CC(C)N(C)Cc1cncc2c1CCN(CC(=O)N(C)C)C2,12.2
15,COc1ccc(-n2cc3nc(N)[nH]cc-3c2=O)cc1,28.4
16,Cc1ccc(S(=O)(=O)N2CCc3nc(C4CCNCC4)ncc3C2)cc1,68.2
17,Cc1ccc(C(=O)NCCSCc2cccs2)cn1,8.75
18,CCC(CO)N(Cc1ccsc1)Cc1ccccc1C(=O)O (centres undefined),-69.3
19,CCn1ccnc1CN(C)C(=O)Cn1ccc2ccccc2c1=O,3.04
20,CNc1cc2c(nn1)CCN(C(=O)c1cccc3c1OCCO3)C2,51.1
21,Cc1ccc(NC2CCN(C(=O)c3n[nH]c4ccccc34)CC2)nn1,11
22,CC[C@@H]1N(Cc2nccs2)CCC[C@]12CCC(=O)N2CCOC,16.4
23,O=C(c1cccc(-c2ccc(F)cc2)c1)N1CCC2(CC1)[C@H](O)C[C@@H]2O,-8.47
24,CCc1nnsc1C(=O)N1CCCC(COc2ccc(F)cc2)C1 (centres undefined),26.4
25,CCN1CCN(C2CCN(Cc3nc(-c4ccoc4)no3)CC2)C1=O,26.3
26,CCCN1CCN(C(=O)c2cnccc2C)[C@H]2CS(=O)(=O)C[C@H]21,19.4
